# Some of the results follow. Records with an inconclusive call do not appear. Active and inactive are the calls of the source. Calls follow the shape of the dose curve; as a rule, active = well fitted inhibition curve with a large enough effect; inconclusive = small, poorly fitted or top-dose-only effect; inactive = flat fitted curve, though single readings scatter.
# Biological target: Dual specificity protein kinase CLK4 (Homo sapiens) (UniProt Q9HAZ1)
# Assay: Confirmation Assay for Inhibitors of CDC-like Kinase 4 (Kinase-Glo Assay): SAR round 2
# Details: recombinant Clk4, Kinase-Glo ATP luminescence, 4.5 h
# Method: NIH Molecular Libraries Probe Production Centers Network [MLPCN] NIH Chemical Genomics Center [NCGC] MLPCN Grant: 1R03MH084827-01 Assay Submitter (PI): Tom Misteli NCGC Assay Overview: Clk4 (Invitrogen, cat# PV3839) was assayed using ATP and the RS repeat peptide (AnaSpec cat # 61722) as substrates. Following the Clk4 reaction, the remaining ATP levels were detected using Promega Kinase-Glo technology wherein the remaining ATP from the kinase reaction is detected using Ultra-Glo luciferase and D-luciferin which generates a bioluminescence signal from the ATP. The positive control for the assay was TG003 (Sigma-Aldrich, cat# 300801-52-9) which has been described as an inhibitor of Clk 4[1].
# NCGC Assay Protocol Summary: Two uL/well of substrate-buffer solution (100 uM RS peptide, 1 uM ATP, 25 mM Tris pH7.5, 10 mM MgCl2, 0.5 mM EGTA, 2.5 mM DTT, 0.01% Triton X-100 final concentration) was dispensed into 1536-well, assay plates (Greiner, solid white medium-binding plates) with Aurora Discovery BioRAPTR Flying Reagent Dispenser (FRD; Beckton-Dickenson). Using a Kalypsys pin tool equipped with a 1536-pin tool, 23 nL of compound solution was transferred to the assay plate. […] Luminescence was detected with the ViewLux plate reader (Perkin Elmer, Waltham, MA) after 5 min incubation using a 5 second exposure time and 2x binning.
# Dual specificity protein kinase CLK4 (Homo sapiens), sequence (Q9HAZ1 whole entry, looked up): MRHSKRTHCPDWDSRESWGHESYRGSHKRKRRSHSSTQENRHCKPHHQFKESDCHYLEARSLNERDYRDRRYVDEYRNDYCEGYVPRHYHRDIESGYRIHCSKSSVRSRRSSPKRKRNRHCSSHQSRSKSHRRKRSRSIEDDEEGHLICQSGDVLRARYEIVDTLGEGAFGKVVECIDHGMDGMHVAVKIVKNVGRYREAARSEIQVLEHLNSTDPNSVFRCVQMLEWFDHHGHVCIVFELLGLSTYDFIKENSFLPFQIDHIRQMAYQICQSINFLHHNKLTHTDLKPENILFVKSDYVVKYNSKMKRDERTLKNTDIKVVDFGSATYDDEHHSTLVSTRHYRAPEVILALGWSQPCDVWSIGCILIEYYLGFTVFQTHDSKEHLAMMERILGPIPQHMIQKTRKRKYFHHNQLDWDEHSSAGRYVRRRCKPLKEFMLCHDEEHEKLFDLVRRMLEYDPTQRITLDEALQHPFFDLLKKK
row,Compound,Potency
1,c1nc(N2CCOCC2)c2cc(-c3ccc4c(c3)OCO4)ccc2n1,104 nM (active)

# Source: PubChem BioAssay AID493204 (National Center for Advancing Translational Sciences (NCATS), 2011)
